Test systems include HCT-15 colon; HT29 colon; SNB-75 CNS; SNB-19 CNS; U251 CNS; PC-3 prostate; SK-MEL-5 melanoma; UACC-62 melanoma; LOX IMVI melanoma; SK-MEL-28 melanoma; SK-MEL-2 melanoma; EKVX NSCLC; SN12C renal; TK-10 renal; ACHN renal; CAKI-1 renal; A498 renal; CCRF-CEM leukemia; MOLT-4 leukemia; UO-31 renal.
Holding throughout (assay): NCI-60 one-dose screen, 48 h (100 = growth as untreated, 0 = no growth, -100 = all killed)
Settings in all cases: 10 µM unless noted

Each structure is given as a SMILES string. This is part of a sample that, as a whole, favours compounds with a hit. Of some 83,000 tested, about 20% had one in any assay.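 Cell lines were cultured in 96-well plates, exposed to a single compound concentration, and assessed for percent growth 48 hours later.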 Unmarked numbers belong to inactive results. The source made the active and inactive calls. Rule for the calls: active = growth percent below 10; inactive = the rest.

As to `CC1CCc2c(sc(NC(=O)CSc3nnc4ccccn34)c2C(N)=O)C1` (stereo not given), the growth is 106% with HCT-15 colon; 117% in the assay with HT29 colon; 104% with SNB-75 CNS; 115% with SNB-19 CNS; 108% in the assay with U251 CNS; 106% in the assay with PC-3 prostate. Also, the growth with SK-MEL-5 melanoma is 99.3%; with UACC-62 melanoma, 101%; with LOX IMVI melanoma, 90.5%; in the assay with SK-MEL-28 melanoma, 137%; with SK-MEL-2 melanoma it was 48.4%; in the assay on EKVX NSCLC, 150%. Moreover, the growth in the assay on SN12C renal is 102%; with TK-10 renal, 179%; with ACHN renal, 96.7%; in the assay with CAKI-1 renal it was 95.7%; in the assay with A498 renal, 133%; in the assay on CCRF-CEM leukemia, 101%. The growth in the assay with MOLT-4 leukemia is 108%.
In the case of `COc1ccc(NC(=O)/N=c2\oc3c(OC)cccc3cc2-c2cc3ccccc3[nH]2)cc1`, the growth with HCT-15 colon was 73.3%; in the assay with HT29 colon it was 57.7%; in the assay on SNB-75 CNS, -8.95% (active); in the assay with SNB-19 CNS it was 36.2%; in the assay on U251 CNS, 34.1%; in the assay with PC-3 prostate, 39.3%. For the same compound, the growth is 60.6% with SK-MEL-5 melanoma; 65.6% in the assay on UACC-62 melanoma; 73.1% in the assay with LOX IMVI melanoma; 81.9% with SK-MEL-28 melanoma; 75.9% with SK-MEL-2 melanoma; 72.3% with EKVX NSCLC. Moreover, the growth is 78.1% in the assay with SN12C renal; 42% in the assay with TK-10 renal; 34.9% in the assay with ACHN renal; 49% with CAKI-1 renal; 75% in the assay with A498 renal; 112% in the assay on MOLT-4 leukemia.
As to `O=C1Nc2cc(Cl)ccc2Oc2cc(Oc3ccccc3)ccc21`, the growth in the assay with HCT-15 colon is 46.7%; with HT29 colon, 17.4%; with SNB-75 CNS, 50.9%; in the assay on SNB-19 CNS it was 72.7%; with U251 CNS, 74.1%; in the assay with PC-3 prostate, 75.2%. Besides, the growth in the assay with SK-MEL-5 melanoma was 34.5%; with UACC-62 melanoma, 59.6%; in the assay on LOX IMVI melanoma, 51.5%; in the assay on SK-MEL-28 melanoma, 71%; in the assay with SK-MEL-2 melanoma, 48%; with EKVX NSCLC, 72%. The growth in the assay with SN12C renal is 68%; in the assay on TK-10 renal it was 78%; in the assay with ACHN renal, 83.7%; in the assay with CAKI-1 renal it was 51%; in the assay on A498 renal it was 67.1%; in the assay on CCRF-CEM leukemia, 54.6%. In addition, the growth in the assay with MOLT-4 leukemia was 45.9%.
As for `COc1ccc([N+](=O)[O-])c(/C=C/C(=O)c2ccccn2)c1`, the growth in the assay with HCT-15 colon is 57.5%; in the assay on HT29 colon it was 58.8%; in the assay with SNB-75 CNS, 67.2%; in the assay on SNB-19 CNS, 97.6%; in the assay with U251 CNS it was 42.2%; with PC-3 prostate, 82.1%. The growth with SK-MEL-5 melanoma was 90%; in the assay with UACC-62 melanoma, 94.7%; with LOX IMVI melanoma, 41%; with SK-MEL-28 melanoma it was 100%; in the assay with SK-MEL-2 melanoma it was 114%; in the assay with SN12C renal, 81.2%. Moreover, the growth is 73.3% in the assay on UO-31 renal; 126% in the assay with TK-10 renal; 68.9% with ACHN renal; 71.7% in the assay with CAKI-1 renal; 83.3% with A498 renal; 49.6% with CCRF-CEM leukemia. Besides, the growth with MOLT-4 leukemia was 13.3%.
Consider `CN(C)C1CCC(NC2=CC(=O)C=CC2=O)CC1` (stereo not given), for which the growth was 114% with HCT-15 colon; 116% in the assay with HT29 colon; 86.1% with SNB-75 CNS; 115% with SNB-19 CNS; 111% in the assay with U251 CNS; 104% in the assay with PC-3 prostate. For the same compound, the growth in the assay on SK-MEL-5 melanoma was 106%; with UACC-62 melanoma, 110%; in the assay on LOX IMVI melanoma, 97.9%; with SK-MEL-28 melanoma it was 113%; in the assay with SK-MEL-2 melanoma it was 107%; in the assay on EKVX NSCLC, 111%. The growth in the assay on SN12C renal was 115%; in the assay on UO-31 renal, 92.3%; with TK-10 renal, 113%; in the assay with ACHN renal it was 99.2%; in the assay on CAKI-1 renal, 100%; in the assay on CCRF-CEM leukemia, 107%. The growth with MOLT-4 leukemia was 102%.
For the compound `O=C(Nc1ccccc1)OCC1OCOC(COC(=O)Nc2ccccc2)C1OC(=O)Nc1ccccc1` (stereo not given), the growth in the assay on HCT-15 colon is 51.7%; in the assay with HT29 colon, 43.1%; in the assay on SNB-75 CNS, 32%; in the assay with SNB-19 CNS, 73.2%; in the assay with U251 CNS, 74.9%; in the assay on PC-3 prostate it was 64.2%. Further, the growth in the assay with SK-MEL-5 melanoma is 67.8%; in the assay with UACC-62 melanoma, 73.1%; in the assay with LOX IMVI melanoma, 29.7%; in the assay with SK-MEL-28 melanoma it was 39.2%; with SK-MEL-2 melanoma, 109%; in the assay with SN12C renal it was 77.3%. Further, the growth with UO-31 renal was 85.6%; in the assay on TK-10 renal, 83.3%; in the assay on ACHN renal, 48.4%; in the assay with CAKI-1 renal, 91.7%; in the assay with A498 renal, 69%; in the assay with CCRF-CEM leukemia, 29.5%. The growth with MOLT-4 leukemia was 73.8%.
Consider `O=C(COc1ccccc1)N1N=C(c2ccc(Cl)cc2)CC1c1c[nH]c2ccccc12` (stereo not given), for which the growth with HCT-15 colon is 62.1%; in the assay with HT29 colon it was 90.4%; in the assay on SNB-75 CNS it was 66.6%; in the assay on SNB-19 CNS, 93.3%; in the assay with U251 CNS, 58%; with PC-3 prostate, 63.2%. In addition, the growth in the assay with SK-MEL-5 melanoma is 85.5%; in the assay on UACC-62 melanoma, 70.9%; in the assay with LOX IMVI melanoma it was 59.1%; in the assay on SK-MEL-28 melanoma, 104%; with SK-MEL-2 melanoma, 85.3%; in the assay with SN12C renal, 62.7%. The growth with UO-31 renal is 25.7%; in the assay on TK-10 renal, 93.6%; in the assay on ACHN renal, 60.8%; in the assay with CAKI-1 renal, 46%; with A498 renal, 72.1%; with CCRF-CEM leukemia, 11.3%. The growth in the assay with MOLT-4 leukemia is -8.31% (active).
For the compound `O=C1CCC(=O)N1Cc1ccccc1`, the growth was 99.9% in the assay on HCT-15 colon; 101% in the assay on HT29 colon; 80.4% in the assay with SNB-75 CNS; 110% in the assay with SNB-19 CNS; 101% in the assay with U251 CNS; 100% in the assay on PC-3 prostate. For the same compound, the growth is 102% in the assay on SK-MEL-5 melanoma; 104% with UACC-62 melanoma; 90.5% in the assay with LOX IMVI melanoma; 101% in the assay on SK-MEL-28 melanoma; 95.1% in the assay on SK-MEL-2 melanoma; 104% in the assay with SN12C renal. Moreover, the growth in the assay with UO-31 renal is 98.1%; with TK-10 renal, 92.2%; in the assay with ACHN renal, 101%; in the assay with CAKI-1 renal, 94.2%; in the assay with A498 renal it was 85.8%; in the assay on CCRF-CEM leukemia it was 108%. Moreover, the growth in the assay on MOLT-4 leukemia was 101%.
Turning to `Cn1cc(C=O)c2ccccc21`, the growth with HCT-15 colon is 103%; in the assay on HT29 colon, 100%; in the assay with SNB-75 CNS, 80%; in the assay with SNB-19 CNS, 100%; with U251 CNS, 98.5%; in the assay with PC-3 prostate it was 83.4%. Moreover, the growth with SK-MEL-5 melanoma was 99.4%; in the assay with UACC-62 melanoma, 106%; in the assay on LOX IMVI melanoma, 88.4%; in the assay with SK-MEL-28 melanoma it was 109%; in the assay on SK-MEL-2 melanoma, 109%; with SN12C renal, 91.7%. For the same compound, the growth with UO-31 renal was 60.6%; in the assay on TK-10 renal, 102%; in the assay with ACHN renal it was 93.5%; with CAKI-1 renal it was 94.6%; in the assay with A498 renal, 95.4%; with CCRF-CEM leukemia it was 90.6%. In addition, the growth in the assay on MOLT-4 leukemia was 92%.
